# A number with no mark means an inactive call. Records with an inconclusive call do not appear. Entries that show only a call come without a potency. Activity calls are given as the source filed them. Unless noted, calls follow the shape of the dose curve; as a rule, active = well fitted curve in the direction sought with a large enough effect in the repeat runs; inconclusive = weak or mixed curves; inactive = no such curve, though single readings can be large; an effect the other way counts as inactive or inconclusive.
# What was measured:
# [1] = qHTS assay for small molecule agonists of the p53 signaling pathway (AID 651631; calls by dose curve; also: nearly all actives have a fitted effect of over 15% in size; also: potency is read from the fitted curve at half-maximal effect)
# Outline: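 HCT-116 cells carrying a beta-lactamase reporter under p53 response elements were dosed with compound for 16 h at 37 °C. LiveBLAzer B/G FRET substrate was then added for 2 h at room temperature, and fluorescence intensity was read to detect pathway agonism.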
# [2] = qHTS assay for small molecules that induce genotoxicity in human embryonic kidney cells expressing luciferase-tagged ATAD5 (AID 651632); also: nearly all actives have a fitted effect of over 15% in size; also: potency is read from the fitted curve at half-maximal effect
# Outline: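 Increased luciferase signal from ATAD5-tagged reporter cells indicates DNA-damage-driven ATAD5 induction. HEK293T cells are treated for 16 hr at 37C before detection with Amplite.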
# [3] = qHTS assay for small molecule agonists of the p53 signaling pathway - cell viability (AID 651633; calls by dose curve;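 also: p53RE-bla HCT reporter cells with a stable beta-lactamase p53 reporter; series mostly up to about 83 µM; nearly all actives have a fitted effect of over 30% in size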)
# Outline: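 p53RE-bla cells, seeded at 4,000 per well and rested 5 h at 37 C/5% CO2, received compounds in DMSO for 16 h at 37 C. CellTiter-Glo was then added, and luminescence was read after 30 min at room temperature to gauge cytotoxicity.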
# [4] = qHTS assay for small molecules that induce genotoxicity in human embryonic kidney cells expressing luciferase-tagged ATAD5 - cell viability (AID 651634; calls by dose curve; also: nearly all actives have a fitted effect of over 25% in size)
# Outline: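 Cytotoxicity counterscreen in HEK293T cells bearing an ATAD5-luciferase reporter: live-cell protease activity measured by CellTiter-Fluor fluorescence after 15.5 hr compound exposure.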
# [5] = qHTS assay for small molecule disruptors of the mitochondrial membrane potential - cell viability (AID 720634; calls by dose curve;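 also: human HepG2 liver cancer cells; series mostly up to about 83 µM; nearly all actives have a fitted effect of over 20% in size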)
# Outline: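 After overnight attachment at 37 C, HepG2 cells received compound or DMSO vehicle for 1 hr. Viability is then taken from ATP-driven luminescence following a 30 min room-temperature CellTiter-Glo step.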
# [6] = qHTS assay for small molecule disruptors of the mitochondrial membrane potential (AID 720635); also: potency is read from the fitted curve at half-maximal effect
# Outline: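 HepG2 cells (2,000/well) attached overnight at 37C, then took compound for 1 hr at 37C, 5% CO2. Mito-MPS dye was added for 30 min; fluorescence was read at 490/535 nm (monomers) and 540/590 nm (aggregates).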
# [7] = qHTS assay to test for compound auto fluorescence at 590 nm (red) in HepG2 cells (AID 720674)
# Outline: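 Rose Bengal sodium served as the red fluorophore standard. HepG2 monolayers (overnight attachment, MEM with 10% FBS) were exposed to test compounds for 1 hr at 37 C and read at Ex 540/Em 590 nm.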
# [8] = qHTS assay to test for compound auto fluorescence at 460 nm (blue) in HEK293 cells (AID 720678)
# Outline: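 Triamterene serves as the blue fluorophore standard. Compound signal at 405/460 nm is read in HEK293 wells (2,000 cells, 10% dialyzed FBS) after overnight treatment at 37C.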
# [9] = qHTS assay to test for compound auto fluorescence at 590 nm (red) in HEK293 cells (AID 720679)
# Outline: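 We plated HEK293 cells in 10% dialyzed FBS medium, let them adhere for 4-5 hr, then added 23 nL compound. Overnight at 37C and 5% CO2 preceded fluorescence measurement at 540/590nm.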
# [10] = qHTS assay to test for compound auto fluorescence at 535 nm (green) in HEK293 cells (AID 720680)
# [11] = qHTS assay to test for compound auto fluorescence at 460 nm (blue) in HEK293 cell free culture (AID 720681)
# Outline: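 Test compounds were pinned into cell-free culture medium (DMEM with 10% FBS) and fluorescence was read directly at Ex/Em 405/460 nm. Signals were expressed as fluorescence equivalents of triamterene, with DMSO vehicle as control.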
# [12] = qHTS assay to test for compound auto fluorescence at 535 nm (green) in HEK293 cell free culture (AID 720682)
# Outline: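 Green-label autofluorescence (485 nm excitation, 535 nm emission) measured on compound added to cell-free culture medium (DMEM, 10% FBS). Output is expressed relative to fluorescein.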
# [13] = qHTS assay to test for compound auto fluorescence at 590 nm (red) in HEK293 cell free culture (AID 720683)
# Outline: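 Tox21 10K library compounds were pinned into cell-free DMEM with 10% FBS and fluorescence was read at excitation 540 nm. Activity is expressed as Rose Bengal sodium equivalency.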
# [14] = qHTS assay to test for compound auto fluorescence at 590 nm (red) in HepG2 cell free culture (AID 720684)
# Outline: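 Measured in medium alone (MEM containing 10% FBS) following pintool addition of compound; emission at 590 nm with 540 nm excitation, referenced to Rose Bengal sodium.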
# [15] = qHTS assay to test for compound auto fluorescence at 460 nm (blue) in HepG2 cell free culture (AID 720685)
# Outline: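 Compound (23 nL) or DMSO pinned into cell-free MEM with 10% FBS; blue fluorescence read at 405/460 nm excitation/emission, expressed as auto-fluorescence equivalency to triamterene.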
# [16] = qHTS assay to test for compound auto fluorescence at 535 nm (green) in HepG2 cell free culture (AID 720686)
# [17] = qHTS assay to test for compound auto fluorescence at 460 nm (blue) in HepG2 cells (AID 720687)
# Outline: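 Cells (2,000/well in MEM with 10% FBS) attached overnight at 37 C, then were exposed to compound or DMSO for 1 hr at 37 C, 5% CO2. Fluorescence read at Ex/Em 405/460 nm, expressed as triamterene-equivalent signal.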
# [18] = target: Glucocorticoid receptor (Homo sapiens) (UniProt P04150); test: qHTS assay to identify small molecule antagonists of the glucocorticoid receptor (GR) signaling pathway (AID 720692; active = well fitted inhibition curve with a large enough effect in the signal ratio in the repeat runs, not every such curve was filed as active; the % refers to the signal ratio)
# Outline: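 Cells plated, rested 4 h at 37 C/5% CO2; compounds in DMSO pin-transferred; dexamethasone added to 5 nM final; 18 h at 37 C; B/G FRET substrate added, 2 h room temperature; fluorescence measured.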
# [19] = qHTS assay to test for compound auto fluorescence at 535 nm (green) in HepG2 cells (AID 720675)
# [20] = target: Glucocorticoid receptor (Homo sapiens) (UniProt P04150); test: qHTS assay to identify small molecule agonists of the glucocorticoid receptor (GR) signaling pathway (AID 720691; active = well fitted activation curve with a large enough effect in the signal ratio in the repeat runs, not every such curve was filed as active; the % refers to the signal ratio)
# Outline: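 Agonist mode in a HeLa line carrying a GRE-controlled beta-lactamase reporter. Compounds act for 18 h at 37 C before a 2 h room-temperature FRET substrate step and fluorescence reading.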
# Chain of Glucocorticoid receptor (Homo sapiens) (P04150 whole entry, looked up): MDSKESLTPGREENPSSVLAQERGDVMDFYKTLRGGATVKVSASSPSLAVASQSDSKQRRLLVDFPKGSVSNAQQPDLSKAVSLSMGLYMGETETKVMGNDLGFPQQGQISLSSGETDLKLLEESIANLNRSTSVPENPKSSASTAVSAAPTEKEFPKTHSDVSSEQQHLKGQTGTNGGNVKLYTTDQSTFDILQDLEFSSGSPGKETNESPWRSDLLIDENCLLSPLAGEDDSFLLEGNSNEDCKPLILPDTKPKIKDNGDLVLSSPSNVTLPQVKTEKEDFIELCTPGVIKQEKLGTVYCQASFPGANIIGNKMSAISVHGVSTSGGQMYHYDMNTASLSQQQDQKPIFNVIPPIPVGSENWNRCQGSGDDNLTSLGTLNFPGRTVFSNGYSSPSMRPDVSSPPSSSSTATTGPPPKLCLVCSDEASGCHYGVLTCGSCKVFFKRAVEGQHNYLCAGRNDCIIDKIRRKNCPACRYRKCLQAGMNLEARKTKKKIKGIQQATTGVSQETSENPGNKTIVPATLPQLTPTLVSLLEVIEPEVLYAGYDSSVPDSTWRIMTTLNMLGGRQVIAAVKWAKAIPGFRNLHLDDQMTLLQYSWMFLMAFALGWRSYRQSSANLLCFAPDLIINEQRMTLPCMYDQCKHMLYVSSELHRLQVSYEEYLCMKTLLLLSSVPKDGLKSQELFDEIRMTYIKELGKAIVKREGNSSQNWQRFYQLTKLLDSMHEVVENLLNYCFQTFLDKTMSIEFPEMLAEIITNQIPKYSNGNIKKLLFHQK
Structure (SMILES),Potency [1],Potency [2],Potency [3],Potency [4],outcome [5],Potency [6],outcome [7],Potency [8],outcome [9],outcome [10],Potency [11],outcome [12],outcome [13],outcome [14],Potency [15],outcome [16],Potency [17],Potency [18],outcome [19],Potency [20]
CC(=O)OCC(C)C,inactive,inactive,inactive,inactive,inactive,inactive,inactive,inactive,inactive,inactive,inactive,inactive,inactive,inactive,inactive,inactive,inactive,inactive,–,–
O=c1[nH]c2cc(C(F)(F)F)c(N3CCOCC3)cc2n(CP(=O)(O)O)c1=O,inactive,inactive,inactive,inactive,inactive,inactive,inactive,inactive,–,inactive,inactive,inactive,inactive,–,inactive,inactive,inactive,inactive,inactive,inactive
O=C(NS(=O)(=O)/C=C/c1ccccc1)c1ccc(F)cc1Cl,21.7 µM (active),15.4 µM (active),inactive,inactive,inactive,68.6 µM (active),inactive,inactive,inactive,–,inactive,inactive,inactive,inactive,inactive,inactive,inactive,–,–,–
Cc1cccc2sc(N)nc12,inactive,inactive,inactive,inactive,inactive,–,inactive,inactive,inactive,inactive,inactive,inactive,inactive,inactive,inactive,inactive,inactive,inactive,inactive,inactive
C[C@@H]1C[C@H]2[C@@H]3CCC4=CC(=O)C=C[C@]4(C)[C@@]3(F)[C@@H](O)C[C@]2(C)[C@@]1(O)C(=O)COP(=O)(O)O,inactive,inactive,inactive,–,inactive,inactive,inactive,inactive,inactive,inactive,inactive,inactive,inactive,inactive,inactive,inactive,inactive,–,inactive,–
CCC(CO)(CO)CO,inactive,inactive,inactive,inactive,–,–,inactive,inactive,inactive,–,inactive,inactive,inactive,–,inactive,inactive,inactive,inactive,–,inactive
COc1ccc(N)c([N+](=O)[O-])c1,inactive,inactive,inactive,–,inactive,inactive,inactive,inactive,inactive,inactive,inactive,inactive,inactive,inactive,inactive,inactive,inactive,inactive,inactive,inactive
